Bioassay records (PubChem)
An excerpt weighted towards active compounds, which were near 8.7% of everything screened.
Sfp inh: blocks B. subtilis Sfp PPTase activity; AID 1490; Q9F4F7; Biochemical Sfp PPTase activity, qHTS; Potency, µM, actives largely listed as inhibitors; actives 3.5% (n = 310,000);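 also: the enzyme is Sfp with the accession as filed and its product quenches rhodamine fluorescence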
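Fluorescence-quenching assay: 15 nM Sfp-PPTase preincubated 15 min at room temperature with compound, then 5 uM rhodamine-CoA and 12.5 uM BHQ-2-labelled YbbR peptide added. Fluorescence (ex 525/em 598 nm) read at start and after 30 min; difference gives rate.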
G9a inh: inhibitors of human histone lysine methyltransferase G9a. Q96KQ7. G9a H3K9 monomethylation, AlphaScreen, 2 h. Potency, µM (doses to about 102 µM), hits mostly inhibitors. actives 8.8% (n = 350,000). AID 504332; also: nearly all actives have a fitted effect of over 75% in size
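Enzyme 20 nM + cpd, 15 min RT; add b-H3K9 pep 500 nM / SAM 20 uM; 2 h RT; anti-H3K9me1 Ab 0.5 ug/mL + SA donor / anti-rabbit acceptor beads 20 ug/mL each, 10 min; AlphaScreen read.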
JMJD2A Tudor: inhibitors of human JMJD2A Tudor domain. Potency, µM (highest dose often 114 µM), hits mostly inhibitors. O75164. AID 504339. actives 4.4% (n = 390,000). AlphaScreen JMJD2A-Tudor / H3K4me3 peptide binding; also: nearly all actives have a fitted effect of over 50% in size
HP1b chromo inh: inhibitors of HP1-beta chromodomain binding to methylated histone tails; AID 540317; P83916; AlphaScreen HP1-beta / biotin-H3K9me3 peptide binding; actives 0.56% (n = 390,000); Potency, µM (series often up to 114 µM), hits mostly inhibitors; also: nearly all actives have a fitted effect of over 70% in size
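Compound inhibition of the preformed complex between 50 nM HP1-beta and 50 nM biotinylated H3K9me3 peptide was read by AlphaScreen. Buffer was PBS pH 7.4 with 0.01% Tween-20. Incubations ran 30 min at room temperature, with 10 ug/mL donor/acceptor beads.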
ALOX12 inh: ALOX12 (human) lipoxygenase inhibition. purified 12hLO, xylenol orange hydroperoxide absorbance. Potency, µM (top dose mostly 108 µM), actives largely listed as inhibitors. actives 1.1% (n = 580,000)
Target sequence (P18054 whole entry, looked up): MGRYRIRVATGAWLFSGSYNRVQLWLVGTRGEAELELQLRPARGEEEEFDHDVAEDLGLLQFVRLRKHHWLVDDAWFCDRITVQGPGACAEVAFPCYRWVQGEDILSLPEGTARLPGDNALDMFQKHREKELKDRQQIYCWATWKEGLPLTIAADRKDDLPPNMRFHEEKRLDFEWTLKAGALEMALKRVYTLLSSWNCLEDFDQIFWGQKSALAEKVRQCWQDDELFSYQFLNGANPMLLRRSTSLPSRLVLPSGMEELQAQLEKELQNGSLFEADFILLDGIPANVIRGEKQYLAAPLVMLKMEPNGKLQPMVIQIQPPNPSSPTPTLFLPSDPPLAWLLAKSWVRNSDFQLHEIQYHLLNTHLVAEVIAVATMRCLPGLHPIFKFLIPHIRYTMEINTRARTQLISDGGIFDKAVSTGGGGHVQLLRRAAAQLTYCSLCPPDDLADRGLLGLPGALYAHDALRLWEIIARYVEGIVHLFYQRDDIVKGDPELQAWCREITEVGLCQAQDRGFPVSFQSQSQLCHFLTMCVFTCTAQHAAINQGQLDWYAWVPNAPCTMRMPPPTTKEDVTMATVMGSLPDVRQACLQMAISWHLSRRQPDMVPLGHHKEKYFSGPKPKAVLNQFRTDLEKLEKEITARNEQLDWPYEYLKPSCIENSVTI
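Hydroperoxide product was detected by ferrous iron/xylenol orange as the 573 to 405 nm absorbance ratio. Arachidonic acid at 40 uM (final) was turned over for 30 min at room temperature by 150 nM human 12hLO, pH 7.0 Hepes buffer, after 15 min compound preincubation.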
BAZ2B block: inhibitors of human BAZ2B bromodomain. AlphaScreen BAZ2B-H3K14Ac peptide displacement. Potency, µM (titrated, usually from 114 µM), actives largely listed as inhibitors. actives 4.4% (n = 360,000). AID 504333; also: nearly all actives have a fitted effect of over 60% in size
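AlphaScreen luminescence quantifies BAZ2B engagement of H3K14Ac peptide; the protein and biotinylated peptide are both at 50 nM final, buffer PBS pH 7.4 with 0.01% Tween-20, all steps at room temperature.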
Numbers stand for hits; 0 = inactive; ? = inconclusive; - = no result given; [ ] = remark or other dose. Calls follow the shape of the dose curve; as a rule, active = well fitted curve in the direction sought with a large enough effect; inconclusive = small, poorly fitted or top-dose-only effect, or another doubt; inactive = no such curve, though single readings can be large; an effect the other way counts as inactive or inconclusive.

SMILES | Sfp inh | G9a inh | JMJD2A Tudor | HP1b chromo inh | ALOX12 inh | BAZ2B block
CCN=C1SC(CC(=O)Nc2ccc3c(c2)OCO3)C(=O)N1CC (centres undefined) | 0 | - | 0 | 0 | 0 | 0
O=C(NNc1cc(Cl)ccc1Cl)C1CCC1 | 0 | 50µM | 71µM | 0 | ? | 0
CCN1CCc2c(sc(NC(=O)c3ccc(S(=O)(=O)N4CCOCC4)cc3)c2C(N)=O)C1 | 0 | 56.2µM | 0 | 0 | 0 | 0
CCN1CCN(c2ccc(NC(=O)c3cnc4ccccc4n3)cc2)CC1 | - | - | - | - | 0 | -
CCc1ccc(/C=C(/C#N)C(N)=S)s1 | 0 | ? | 0 | 0 | 0 | ?
O=C(c1ccccc1)c1ccccc1N1C(=O)C=CC1=O | 1.3µM | 0.79µM | 18µM | 11µM | 7.9µM | 0
C=CCn1c(C)cc(C(=O)COc2ccc(N(C)S(=O)(=O)c3ccc(NC(C)=O)cc3)cc2)c1C | - | - | 0 | 0 | 0 | -
CC(C)C(O)(C#CCN1CCCCC1)c1ccccc1 (centres undefined) | 0 | 0[12.7 µM] | 0 | 0 | 0 | 0
Cc1c(CCC(=O)O)c(=O)oc2c(C)c3occ(-c4ccc(Cl)cc4)c3cc12 | 0 | ? | ? | ? | ? | 56.2µM
CCCC(=O)NCc1nnnn1-c1ccc(OCC)cc1 | - | - | - | - | 0 | -
O=C(c1c(O)cc(O)cc1O)C1c2c(cc(O)c3c2O[C@H](c2ccc(O)cc2)[C@@H](O)C3)OC1c1ccc(O)cc1 (some centres undefined) | - | 0[2.33 µM] | ? | 0 | 25.1µM | ?
O=c1c2cn[nH]c2[nH]c(=S)n1-c1cccc(Cl)c1 | 0 | 32µM | 0 | 0 | 0 | 0
CCN1CCN(C(C)C(=O)Nc2c(C)n(C)n(-c3ccccc3)c2=O)CC1 (centres undefined) | ? | 11µM | 7.9µM | ? | ? | 50µM
CCc1ccc2oc(C(=O)N(Cc3ccccc3)C3CCS(=O)(=O)C3)cc(=O)c2c1 (centres undefined) | - | - | - | - | 0 | -
CCOC(=O)CSc1nc(-c2ccc(OC)cc2)ns1 | 22µM | 5µM | 0 | 0 | ? | 0
Cc1[nH]c2ccccc2c1/C=N\NC(=O)CNc1ccc2c(c1)OCO2 | 0 | 10µM | ? | ? | 0 | 44.7µM
O=C(O)c1ccc(COc2ccc3c4c(c(=O)oc3c2)CCC4)o1 | 0 | 40µM | ? | 0 | 0 | ?
CCOc1ccc(NCc2cccn2-c2nnc(N3CCC(C(=O)NCCCN4CC(C)CC(C)C4)CC3)s2)cc1 (centres undefined) | 0 | 44.7µM | 39.8µM | ? | 0 | ?
COc1ccc(CCN2CN(S(=O)(=O)c3ccccc3)c3nc4ccccc4nc32)cc1 | 0 | ? | 0 | 0 | 0 | 0
CN(C)S(=O)(=O)c1ccc2c(c1)CCN2Cc1cc(C#N)ccc1F | - | - | - | - | 0 | -
CC(=O)Nc1nnc(-c2c(-c3ccccc3Cl)noc2C)o1 | 0 | 0 | 17.8µM | 0 | 0 | ?
CCN(CC)C(=O)C1CCCN(C(=O)Nc2ccc(NC(=O)N3CCCC(C(=O)N(CC)CC)C3)cc2)C1 (centres undefined) | 0 | 0 | 0 | 0 | 0 | 0
Cc1nc(Cc2nc(-c3ccc4c(c3)OCCCO4)cs2)cs1 | - | - | - | - | 0 | -
CN(C)c1ccc(C=NCCCCCCN=Cc2ccc(N(C)C)cc2)cc1 | - | - | - | - | 0 | -
O=C(CCC(=O)c1ccc(Cl)s1)Nc1ncccc1O | - | ? | 56µM | 0 | ? | 56µM
SMILES | Sfp inh | G9a inh | JMJD2A Tudor | HP1b chromo inh | ALOX12 inh | BAZ2B block
CCc1ccc(S(=O)(=O)N2CCCC(N3CCN(c4ccc(OC)cc4)CC3)C2)cc1 (centres undefined) | 0 | 39.8µM | 39.8µM | ? | ? | 14.1µM
Oc1ccc(/C=N/Nc2cc(N3CCCC3)nc(N3CCCC3)n2)cc1 | 0 | 0 | 0 | 0 | ? | 0
CC1(C(=O)N2CCC(c3ccccc3)CC2)CCc2cnc(N3CCOCC3)nc21 (centres undefined) | - | - | - | - | 0 | -
O=C(O)c1ccc2cccc(O)c2n1 | 2.82µM | - | 0 | 0 | 0 | ?
COC(=O)CSc1nnc(NC(=O)c2ccc3c(c2)OCO3)s1 | 0 | 32µM | 0 | 0 | 0 | 0
CCN1C(=O)[C@H]2[C@@H](c3ccc(-c4ccc5c(c4)OCO5)cc3)N[C@@](Cc3ccccc3)(C(=O)OC)[C@H]2C1=O | - | - | 0 | 0 | ? | -
COc1ccc(-c2csc(NCc3ccco3)n2)cc1C | 0 | ? | ? | ? | - | 45µM
O=C1C(c2ccccc2)=[N+]([O-])c2ccccc21 | - | 0[2.33 µM] | 25µM | ? | 0 | 10µM
COc1ccc(NC(=S)NCCCN2CCCC2=O)c(OC)c1 | 40µM | ? | 0 | 0 | 0 | 0
COc1cccc(N2CCN(c3ncc4c(n3)CCN(Cc3ccc(Br)cc3)C4)CC2)c1 | - | 0[12.7 µM] | 56µM | 0 | ? | 22µM
CCOc1ccc(CN2CCc3nc(N4CCN(c5ncccn5)CC4)ncc3C2)cc1OC | - | 0[12.7 µM] | ? | 0 | ? | 0
CCc1cccc(OCC(=O)Nc2ccc(S(=O)(=O)N3CCCC3)cc2)c1 | 0 | 0 | 0 | 0 | 0 | 0
COc1cc(/C=N/NC(=O)c2ccncc2)cc2c1OCO2 | 0 | 0 | 0 | 0 | 0 | 0
Nc1c(S(=O)(=O)c2ccccc2)c2nc3ccccc3nc2n1Cc1ccco1 | 20µM | 0[12.7 µM] | 0 | 0 | ? | 0
COc1ccc(N2CCN(C(=O)C3CCN(S(=O)(=O)c4cccc5nonc45)CC3)CC2)cc1 | - | ? | 0 | 0 | 0 | 79µM
Cc1cc(SCNC(=O)c2ccccc2)ncn1 | 25µM | ? | 28µM | ? | ? | 0
Cc1ccc(NC(=S)NCC2CCCO2)cc1 (centres undefined) | 0 | 0 | 0 | 0 | 0 | 0
CCN(CC)c1ccc(/C=N/NC(=S)NCc2ccccc2)c(O)c1 | 0 | 0 | 0 | 0 | ? | 22µM
O=C(O)c1cccc2[nH]ccc12 | - | - | - | - | 0 | -
C=CC(=O)N1C/C(=C/c2ccc(F)cc2)C(=O)/C(=C\c2ccc(F)cc2)C1 | - | - | 17.8µM | ? | 7.94µM | -
CCOc1c(Cl)cc(CNCc2ccncc2)cc1OC | 0 | 56.2µM | 0 | 0 | 0 | 0
COC(=O)[C@H](Cc1ccc(OC)cc1)NC(=O)[C@@H]1CNCCN1C(C)=O | - | - | - | - | 0 | -
NS(=O)(=O)c1ccc(NC(=O)CN2CCN(S(=O)(=O)c3cccs3)CC2)cc1 | - | 50.1µM | 0 | 0 | 0 | 0
COc1ccc(OCCN2CCOCC2)cc1 | 0 | 32µM | 50µM | ? | ? | ?
CNC(=O)N1CCC(C2CCN(C(=O)c3ccc(OC)nc3)C2)CC1 (centres undefined) | - | - | - | - | 0 | -
SMILES | Sfp inh | G9a inh | JMJD2A Tudor | HP1b chromo inh | ALOX12 inh | BAZ2B block
C[C@H](NCc1ccc2c(c1)nc(NC(=O)c1ccc(-c3cn[nH]c3)s1)n2CCc1ccccc1)C(C)(C)C | - | - | - | - | 0 | -
COc1cccc2c1-c1c(O)cccc1C2=O | 0 | 0 | 0 | 0 | ? | 0
O=C(Cc1ccccc1)NNS(=O)(=O)c1ccc(F)cc1 | 0 | 0 | 0 | 0 | 0 | 0
O=C(NCN1CCc2ccccc2C1)c1cnccn1 | 0 | 0 | 6.3µM | 0 | 0 | 0
O=C(O)C/C(=C/c1ccc(Br)cc1)c1nc2ccccc2s1 | - | - | - | - | 31.6µM | -
Cc1cc(C=O)c(C)n1-c1ccc(NC2CCCC2)c([N+](=O)[O-])c1 | 0 | 0 | 20µM | 31.6µM | 0 | 0
